The source made the active and inactive calls.
How the values were obtained:
[1] = tested on: Plasmodium falciparum Sir2 (PF13_0152, Sir2A); experiment: Plasmodium falciparum Sir2A binding compounds – biochemical, small-molecule microarray, 635 nm fluorescence, primary screen (AID 1098); conditions: fluorescence 635 nm, higher = more signal;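 also: score merges spot fluorescence intensity with its signal-to-noise ratio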
[2] = probe aDKK1 binding to arrayed compounds – biochemical, biotinylated probe, 635/667 nm fluorescence, primary screen (AID 1099); conditions: small-molecule microarray, higher = more signal;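 also: score merges 667nm spot fluorescence with signal to noise across triplicate slides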
[3] = probe aCHRDL2 binding to arrayed compounds – biochemical, biotinylated probe, 635/667 nm fluorescence, primary screen (AID 1100); conditions: small-molecule microarray, higher = more signal
[4] = change in splice reporter luminescence, either direction, cell-based, HEK293, spliceosome inhibition project, primary screen (AID 1101); conditions: HEK293 splicing luciferase reporter, 24 h, higher = more signal, called active from +8 up or from −8 down;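 also: HEK293 cells carrying a splicing-competent luciferase reporter gene; test concentration not given here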
[5] = molecular target: Fibroblast growth factor 10 (Homo sapiens) (UniProt O15520); experiment: compounds binding fibroblast growth factor 10 – biochemical, small-molecule microarray, 635 nm fluorescence, primary screen (AID 1102); conditions: FGF10 binding, fluorescence 635 nm, higher = more signal
[6] = tested on: glycogen synthase kinase-3 (GSK3A per assay name; protocol says GSK3B); experiment: compounds binding glycogen synthase kinase-3 – biochemical, small-molecule microarray, 635 nm fluorescence, GSK3A, primary screen (AID 1103); conditions: fluorescence 635 nm, higher = more signal; also: the record names both GSK3A and GSK3B
[7] = molecular target: Epidermal growth factor receptor (Homo sapiens) (UniProt P00533); experiment: compounds binding epidermal growth factor receptor – biochemical, small-molecule microarray, 635 nm fluorescence, primary screen (AID 1104); conditions: EGFR binding, higher = more signal;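 also: score merges 667 nm emission intensity with spot signal to noise over triplicate slides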
[8] = molecular target: Follistatin-related protein 3 (Homo sapiens) (UniProt O95633); experiment: compounds binding follistatin-related protein 3 – biochemical, small-molecule microarray, 635 nm fluorescence, primary screen (AID 1105); conditions: FSTL3 binding, higher = more signal;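 also: score merges emission near 667 nm and signal to noise per printed spot across three slides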
[9] = molecular target: Dickkopf-related protein 1 (Homo sapiens) (UniProt O94907); experiment: small molecules binding DKK1 protein – biochemical, small-molecule microarray, 635 nm fluorescence scan, primary screen (AID 1106); conditions: higher = more signal;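 also: score merges emission near 667 nm with signal to noise over three replicate slides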
[10] = tested on: Inhibin beta A chain (activin A); experiment: small molecules binding activin A – biochemical, small-molecule microarray, 635 nm fluorescence scan, primary screen (AID 1107); conditions: INHBA, higher = more signal;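 also: mouse activin A protein probed at 4.33 µg/mL on printed slides; score merges bound-protein fluorescence near 667 nm with spot signal-to-noise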
[11] = tested on: Human papillomavirus type 1a protein E7 (residues 44-93); experiment: small molecules binding HPV E7 44-93 – biochemical, small-molecule microarray, residues 44-93, 635 nm fluorescence, primary screen (AID 1108); conditions: fluorescence 635 nm, higher = more signal;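 also: E7 fragment applied at 1 µg/mL in TBST for 1 h at 4 C; score combines spot fluorescence with its signal to noise ratio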
[12] = hepatitis C replication reporter changes, two-sided – Huh7 cells, luciferase reporter, HCV replication inhibitor project, primary screen (AID 1109); conditions: Huh7 HCV replicon luciferase reporter, 48 h; higher = more signal;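 also: huh7 hepatoma cells harbouring a luciferase neomycin HCV replicon reporter; luciferase luminescence as measure of HCV replicon replication; test concentration not given here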
[13] = molecular target: Left-right determination factor 2 (Homo sapiens) (UniProt O00292); experiment: small molecules binding LEFTY2 protein – biochemical, small-molecule microarray, 635 nm fluorescence scan, primary screen (AID 1110); conditions: higher = more signal
[14] = molecular target: Calmodulin-1 (Homo sapiens) (UniProt P0DP23); experiment: small molecules binding calmodulin-1 with EGTA – biochemical, small-molecule microarray, Cy5-labelled CALM1, profiling panel (AID 1111); conditions: Cy5-CALM1 binding fluorescence, higher = more signal;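 also: labelled calmodulin applied in Tris saline Tween buffer holding calcium plus EGTA and DTT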
[15] = molecular target: Calmodulin-1 (Homo sapiens) (UniProt P0DP23); experiment: small molecules binding Ca-loaded calmodulin-1 – biochemical, small-molecule microarray, Cy5-labelled CALM1, plus calcium, artefact control for SMM control-protein annotation, profiling panel (AID 1112); conditions: Cy5-CALM1 binding fluorescence, higher = more signal;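 also: score merges spot fluorescence with signal to noise from triplicate slides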
[16] = probe aWnt5a binding to arrayed compounds – biochemical, biotinylated probe, 635/667 nm fluorescence, primary screen (AID 1113); conditions: small-molecule microarray, higher = more signal;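 also: score merges 667 nm fluorescence intensity with signal-to-noise per printed feature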
[17] = probe aShh binding to arrayed compounds – biochemical, biotinylated probe, 635/667 nm fluorescence, primary screen (AID 1114); conditions: small-molecule microarray, higher = more signal;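 also: probe is biotin-labelled aShh protein from a stem cell growth factor screen; measures binding of labelled protein to compounds printed on the slide; score merges feature fluorescence at 667 nm with signal-to-noise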
[18] = probe aNog binding to arrayed compounds – biochemical, biotinylated probe, 635/667 nm fluorescence, primary screen (AID 1115); conditions: small-molecule microarray, higher = more signal;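 also: probe is biotinylated aNog protein used at 0.15 µg/mL for 1 h at 4 C; z-score combines 667 nm fluorescence of each spot with its signal to noise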
[19] = molecular target: Torsin-1A-interacting protein 1 (Homo sapiens) (UniProt Q5JTV8); experiment: compound microarray binding of lysate hLAP1 – cell lysate, small-molecule microarray, COS7 lysate, 635/667 nm fluorescence, primary screen (AID 1116); conditions: 635 nm fluorescence, higher = more signal
[20] = molecular target: Alpha-bungarotoxin (Bungarus multicinctus) (UniProt P60615); experiment: compounds binding labelled alpha-BTX control protein – biochemical, small-molecule microarray, Alexa647 label, 635/667 nm fluorescence, artefact control for SMM control protein annotation, profiling panel (AID 1117); conditions: alpha-BTX-A647 binding fluorescence, higher = more signal
Sequence of Alpha-bungarotoxin (Bungarus multicinctus) (P60615 whole entry, looked up): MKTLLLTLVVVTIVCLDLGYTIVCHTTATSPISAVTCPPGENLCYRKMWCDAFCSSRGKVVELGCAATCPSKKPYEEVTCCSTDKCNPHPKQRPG

Sequence of Dickkopf-related protein 1 (Homo sapiens) (O94907 whole entry, looked up): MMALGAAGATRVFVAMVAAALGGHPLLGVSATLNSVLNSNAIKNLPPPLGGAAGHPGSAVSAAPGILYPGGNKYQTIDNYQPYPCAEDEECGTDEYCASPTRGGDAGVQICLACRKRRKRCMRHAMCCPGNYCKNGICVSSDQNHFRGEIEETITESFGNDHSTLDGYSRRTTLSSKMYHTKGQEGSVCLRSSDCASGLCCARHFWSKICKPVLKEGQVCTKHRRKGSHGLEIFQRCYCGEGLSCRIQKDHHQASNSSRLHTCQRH
Sequence of Epidermal growth factor receptor (Homo sapiens) (P00533 whole entry, looked up): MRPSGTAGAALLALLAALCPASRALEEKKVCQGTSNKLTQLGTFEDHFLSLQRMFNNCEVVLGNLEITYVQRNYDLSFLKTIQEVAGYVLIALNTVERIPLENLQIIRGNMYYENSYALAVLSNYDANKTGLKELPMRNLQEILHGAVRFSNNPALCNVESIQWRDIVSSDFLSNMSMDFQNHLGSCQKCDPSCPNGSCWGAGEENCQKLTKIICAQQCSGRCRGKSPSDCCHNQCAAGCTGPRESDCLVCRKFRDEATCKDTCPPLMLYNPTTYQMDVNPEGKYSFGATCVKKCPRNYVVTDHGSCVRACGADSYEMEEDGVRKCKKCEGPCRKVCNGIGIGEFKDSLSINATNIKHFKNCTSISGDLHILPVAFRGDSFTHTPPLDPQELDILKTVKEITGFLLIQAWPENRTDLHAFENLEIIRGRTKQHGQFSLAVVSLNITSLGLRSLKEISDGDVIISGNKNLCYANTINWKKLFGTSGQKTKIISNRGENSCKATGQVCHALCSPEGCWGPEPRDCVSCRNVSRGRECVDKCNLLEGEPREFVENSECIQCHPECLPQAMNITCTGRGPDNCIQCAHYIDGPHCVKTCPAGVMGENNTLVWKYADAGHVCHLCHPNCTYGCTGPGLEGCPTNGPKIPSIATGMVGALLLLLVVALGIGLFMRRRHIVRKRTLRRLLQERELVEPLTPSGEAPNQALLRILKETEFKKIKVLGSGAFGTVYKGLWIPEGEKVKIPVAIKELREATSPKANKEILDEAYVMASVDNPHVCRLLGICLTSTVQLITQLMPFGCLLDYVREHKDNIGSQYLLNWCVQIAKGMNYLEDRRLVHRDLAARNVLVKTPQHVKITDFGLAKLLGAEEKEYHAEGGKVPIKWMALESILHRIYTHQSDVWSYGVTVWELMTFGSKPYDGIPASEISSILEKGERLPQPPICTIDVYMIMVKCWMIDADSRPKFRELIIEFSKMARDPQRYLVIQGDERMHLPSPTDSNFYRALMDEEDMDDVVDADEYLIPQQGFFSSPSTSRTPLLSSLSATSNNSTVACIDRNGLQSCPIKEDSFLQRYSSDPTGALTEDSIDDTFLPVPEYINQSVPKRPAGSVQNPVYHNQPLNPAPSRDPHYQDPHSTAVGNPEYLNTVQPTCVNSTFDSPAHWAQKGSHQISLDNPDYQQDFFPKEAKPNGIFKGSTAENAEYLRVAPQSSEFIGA
Sequence of Follistatin-related protein 3 (Homo sapiens) (O95633 whole entry, looked up): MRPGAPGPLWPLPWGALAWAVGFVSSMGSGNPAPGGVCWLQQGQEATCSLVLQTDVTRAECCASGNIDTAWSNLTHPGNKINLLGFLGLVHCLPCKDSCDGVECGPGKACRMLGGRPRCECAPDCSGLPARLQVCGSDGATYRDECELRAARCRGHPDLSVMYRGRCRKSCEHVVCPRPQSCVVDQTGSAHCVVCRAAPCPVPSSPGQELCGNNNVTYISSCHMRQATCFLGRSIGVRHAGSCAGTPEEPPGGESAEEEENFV
Sequence of Left-right determination factor 2 (Homo sapiens) (O00292 whole entry, looked up): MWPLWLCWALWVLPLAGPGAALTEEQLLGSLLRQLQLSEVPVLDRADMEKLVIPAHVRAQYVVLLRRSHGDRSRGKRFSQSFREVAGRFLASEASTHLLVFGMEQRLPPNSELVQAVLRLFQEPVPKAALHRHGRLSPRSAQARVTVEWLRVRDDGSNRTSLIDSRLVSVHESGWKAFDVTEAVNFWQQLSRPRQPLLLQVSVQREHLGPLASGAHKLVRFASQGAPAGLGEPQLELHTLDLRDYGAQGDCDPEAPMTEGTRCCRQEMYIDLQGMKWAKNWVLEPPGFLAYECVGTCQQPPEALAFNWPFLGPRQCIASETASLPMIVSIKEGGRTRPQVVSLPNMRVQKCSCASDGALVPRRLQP
Sequence of Torsin-1A-interacting protein 1 (Homo sapiens) (Q5JTV8 whole entry, looked up): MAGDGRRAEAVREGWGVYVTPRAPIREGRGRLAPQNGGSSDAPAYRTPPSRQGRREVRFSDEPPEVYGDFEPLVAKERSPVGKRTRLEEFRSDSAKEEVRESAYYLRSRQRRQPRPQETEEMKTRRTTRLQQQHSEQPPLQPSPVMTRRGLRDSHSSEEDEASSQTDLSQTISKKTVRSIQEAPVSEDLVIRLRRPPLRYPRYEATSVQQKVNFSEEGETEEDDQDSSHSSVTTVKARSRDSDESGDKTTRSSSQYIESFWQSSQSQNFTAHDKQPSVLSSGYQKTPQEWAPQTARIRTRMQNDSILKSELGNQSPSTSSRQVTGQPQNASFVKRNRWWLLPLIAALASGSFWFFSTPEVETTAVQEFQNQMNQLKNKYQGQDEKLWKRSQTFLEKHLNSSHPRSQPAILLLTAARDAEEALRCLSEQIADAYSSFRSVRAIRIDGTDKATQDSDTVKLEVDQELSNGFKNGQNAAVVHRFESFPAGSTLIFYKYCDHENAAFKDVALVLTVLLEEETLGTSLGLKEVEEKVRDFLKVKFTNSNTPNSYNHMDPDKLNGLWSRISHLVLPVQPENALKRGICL
Sequence of Fibroblast growth factor 10 (Homo sapiens) (O15520 whole entry, looked up): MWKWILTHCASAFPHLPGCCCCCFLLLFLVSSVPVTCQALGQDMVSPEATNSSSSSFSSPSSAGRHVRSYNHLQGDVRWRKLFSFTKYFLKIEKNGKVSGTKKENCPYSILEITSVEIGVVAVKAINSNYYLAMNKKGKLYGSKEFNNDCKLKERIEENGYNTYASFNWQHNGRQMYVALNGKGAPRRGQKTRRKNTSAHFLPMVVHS

Compound	composite z-score [1]	composite z-score [2]	composite z-score [3]	z-score [4]	composite z-score [5]	composite z-score [6]	composite z-score [7]	composite z-score [8]	composite z-score [9]	composite z-score [10]	composite z-score [11]	z-score [12]	composite z-score [13]	composite z-score [14]	composite z-score [15]	composite z-score [16]	composite z-score [17]	composite z-score [18]	composite z-score [19]	composite z-score [20]
[N-]=[N+]=Nc1ccccc1[C@@H]1OC(c2ccc(OCCCO)cc2)=N[C@]1(CCS(=O)(=O)c1ccccc1)C(=O)NCC(O)CO (stereo not given in full)	1.73	-0.181	0.72	-0.633 (inactive)	-0.176	0.434	-0.586	-0.332	-0.328	0.693	0.535	-0.485	-0.741	0.867	-0.271	-0.0977	-0.0011	0.437	2.18	0.534
C[C@@H]1ON(c2ccc(I)cc2)[C@H](c2cccc(NC(=O)OCC3c4ccccc4-c4ccccc43)c2)[C@H]1C(=O)N1C(=O)OC[C@H]1Cc1ccccc1	0.683	1.04	-0.387	-0.271 (inactive)	0.252	0.529	0.325	0.951	1.05	0.529	0.531	-0.31	0.678	0.224	-0.435	-0.142	-0.0866	-0.285	0.246	-0.0652
O=C1C2C=CC(C(O)c3c(F)cccc3Cl)N(Nc3ccc([N+](=O)[O-])cc3)C2C(=O)N1c1ccccc1 (stereo not given)	0.77	-0.124	-0.0918	-0.108 (inactive)	1.2	1.27	0.518	1.45	0.875	0.191	1.41	0.128	0.563	2.16	0.132	-0.0222	0.23	0.803	1.6	0.676
CCCCCC1=C2CNC(Cc3ccccc3)(C(=O)OC)C=C2C(C)C1=O (stereo not given)	0.0442	0.926	1.37	73.6 (active)	-0.0286	-1.16	-0.779	-0.733	-1.84	1.47	0.719	-1.85	-1.75	1.54	1.46	-0.0643	0.45	1.7	1.64	0.175
CC(C)N1C(=O)c2ccccc2[C@](C)(C(=O)NCC(F)(F)F)[C@@H]1c1ccc(CO)cc1	0.0632	0.698	1.06	0.88 (inactive)	-1.28	-0.907	-0.333	-0.961	-0.693	0.177	-0.39	0.164	-1.41	-0.625	0.179	0.0031	-0.153	0.543	0.716	-0.573
C=C(CCCC)C(=O)CC[C@@H](OC(=O)c1ccccc1-c1ccccc1C(=O)O)c1ccccc1OCCO	0.776	-0.286	-0.543	2.3 (inactive)	1.27	-0.121	-0.215	0.27	0.373	0.959	1.19	-2.84	0.0268	0.525	-0.954	-0.096	-0.0904	-0.147	2.43	0.16

From PubChem BioAssay
